Calls of active or inactive are those of the source.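 Rule for the calls, unless noted: active = visually confirmed hit in the image check and inhibition above 20%; inconclusive = visually confirmed hit but inhibition not above 20%; inactive = no visual hit in the image check.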
Key:
[1] = inhibitors of TNFa-induced NFkB p65 translocation, primary screen, imaging, HUVEC, MLSMR starter and 10KST1 sets (AID 438;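 active = inhibition above 20% together with a positive visual image hit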;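 note: compound added about 3h40 before a 20 min TNFalpha stimulation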;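 for inhibition: signal is the nuclear over cytoplasmic p65 intensity ratio per well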); settings: HUVEC TNFa-induced p65 nuclear translocation; cell count: measured here: nuclei count (cytotoxicity indicator), at 2.08 µM; inhibition: at 2 µM, stronger effect = higher value, 0% TNFa-plus-vehicle, 100% no-TNFa wells
[2] = reduction of polyQ htt aggregates in cells – imaging, exon1htt(103Q)mCFP cells, high-content imaging, primary screen (AID 483;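 active = visual image review flags a hit and inhibition of aggregation exceeds 20%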;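 note: compound exposure lasted 3 days before fixation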;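 for nuclei count: percent of the per-plate median nuclei count of sample wells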); settings: exon1htt(103Q)mCFP cell line, aggregate imaging, at 2 µM; inhibition of aggregation: stronger effect = higher value; nuclei count: measured here: cell count, toxicity
[3] = endothelial E-selectin expression blockers – imaging, HUVEC, immunofluorescence, MLSMR starter and 10KST1 sets, primary screen (AID 487); settings: HUVEC TNFalpha-induced E-selectin immunofluorescence imaging, at 2 µM; inhibition: stronger effect = higher value; nuclei count: measured here: cell number, toxicity;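 for inhibition: signal is fraction of cell area covered by stained E-selectin grains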;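 for nuclei count: 100% = median nuclei count of all wells on the same plate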
[4] = molecular target: Voltage-gated potassium channel subunit beta-2 (Rattus norvegicus) (UniProt P62483); test: inhibitors of rat Kvbeta2 reductase activity – biochemical, NADPH fluorescence, primary screen (AID 622;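 active = fluorescence slope higher than the sample average by over 3 SD, cut at about -0.22 in these data, passing the limit was not always enough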;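 note: slope of raw intensity against log time taken from 70 to 1610 s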); settings: recombinant KvBeta, 4-cyanobenzaldehyde reduction, at 10 µM, stronger effect = higher value
[5] = molecular target: Voltage-gated potassium channel subunit beta-2 (Rattus norvegicus) (UniProt P62483); test: enhancers of rat Kvbeta2 NADPH turnover – biochemical, NADPH fluorescence, primary screen (AID 623;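 active = NADPH fluorescence slope more negative than the mean of all samples by about 3 SD, 99.7% confidence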;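 note: fluorescence intensity change per second fitted from 20 to 320 s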); settings: Recombinant KvBeta, NADPH fluorescence decrease slope, 10 min; at 10 µM; stronger effect = lower value
[6] = molecular target: Alpha-2C adrenergic receptor (Homo sapiens) (UniProt P18825); test: compounds altering alpha2C-coupled GIRK flux – cell-based, HEK293 alpha2C/GIRK1/2, thallium flux, primary screen (AID 624;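 active = fluorescence slope after compound addition differing from the mean of all screened samples at 99.7% confidence, in either direction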;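 note: slope of fluorescence ratio to pre-addition baseline per second over 15 to 24 s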); settings: thallium flux BTC fluorescence, at 10 µM, actives lie on both sides
[7] = blockers of RIG-like receptor reporter activation – cell-based, Sendai virus stimulus, luciferase, 10K MLSCN set, TLR/RLR signaling modifier project, primary screen (AID 602276;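 active = inhibition at or above 50% at 10 µM; inactive = inhibition below 50%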;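 note: firefly luciferase from ISG56 promoter only with Renilla not read in this screen; 0% = Sendai virus plus DMSO and 100% = medium plus DMSO without virus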); settings: HEK293 RL24 IRF3 luciferase reporter, at 10 µM, stronger effect = higher value
[8] = TLR3 IRF3 reporter activation blockers – cell-based, poly I:C stimulus, luciferase, 10K MLSCN set, primary screen (AID 602277;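 active = inhibition of the reporter signal at or above 50%; inactive = inhibition below 50%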); settings: HEK293-TLR3 RL24 IRF3 luciferase reporter, at 10 µM, stronger effect = higher value

Sequence of Alpha-2C adrenergic receptor (Homo sapiens) (P18825 whole entry, looked up): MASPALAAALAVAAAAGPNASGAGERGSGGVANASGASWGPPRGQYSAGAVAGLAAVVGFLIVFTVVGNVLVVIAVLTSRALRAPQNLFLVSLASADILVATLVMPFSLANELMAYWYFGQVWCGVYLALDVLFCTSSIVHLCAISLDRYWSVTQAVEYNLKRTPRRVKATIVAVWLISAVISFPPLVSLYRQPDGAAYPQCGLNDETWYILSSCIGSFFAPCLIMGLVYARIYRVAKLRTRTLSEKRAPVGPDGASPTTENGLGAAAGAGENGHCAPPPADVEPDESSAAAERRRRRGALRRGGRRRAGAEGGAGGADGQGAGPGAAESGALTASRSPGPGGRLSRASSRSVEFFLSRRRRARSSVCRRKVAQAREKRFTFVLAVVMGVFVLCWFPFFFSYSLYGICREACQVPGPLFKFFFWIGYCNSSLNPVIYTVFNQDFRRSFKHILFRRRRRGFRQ
Sequence of Voltage-gated potassium channel subunit beta-2 (Rattus norvegicus) (P62483 whole entry, looked up): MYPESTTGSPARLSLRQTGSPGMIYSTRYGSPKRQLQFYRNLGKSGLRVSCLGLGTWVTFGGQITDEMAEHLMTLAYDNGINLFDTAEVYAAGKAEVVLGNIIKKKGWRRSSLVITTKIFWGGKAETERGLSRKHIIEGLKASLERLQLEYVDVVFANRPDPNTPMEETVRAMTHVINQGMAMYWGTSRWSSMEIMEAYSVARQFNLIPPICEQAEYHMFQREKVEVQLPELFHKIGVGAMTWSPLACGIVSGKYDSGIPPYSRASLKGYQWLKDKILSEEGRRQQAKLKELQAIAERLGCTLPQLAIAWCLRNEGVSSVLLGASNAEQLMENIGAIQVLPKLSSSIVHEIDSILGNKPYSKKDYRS

Structure (SMILES)	cell count [1]	inhibition [1]	inhibition of aggregation [2]	nuclei count [2] [%]	inhibition [3]	nuclei count [3] [%]	fluorescence slope [4]	NADPH fluorescence slope [5]	slope [6]	inhibition [7]	inhibition [8]
CCOc1ccccc1OCCCCN1CCCC1	608	10.2% (inactive)	15.7% (inactive)	100	-99% (inactive)	122	-0.47 (inactive)	-5.2e-06 (inactive)	0.00972 (active)	7.96% (inactive)	35.8% (inactive)
CCOC(=O)C1CCN(c2cc(C)nc3cc(-c4cccc(F)c4)nn23)CC1	675	-4.7% (inactive)	12% (inactive)	97.8	-82.8% (inactive)	99.1	-0.35 (inactive)	-1.5e-05 (inactive)	0.00523 (inactive)	-8.57% (inactive)	-12.2% (inactive)
c1ccc(-c2nnc(CSc3nncs3)o2)cc1	322	16.3% (inactive)	-19% (inactive)	110	-49.2% (inactive)	106	-0.402 (inactive)	-2e-05 (inactive)	0.00275 (inactive)	-21.1% (inactive)	-78.9% (inactive)
Cc1nc(NC2=NCN(CC3CCCO3)CN2)nc2ccccc12 (centres undefined)	346	-11.7% (inactive)	28.4% (active)	84.3	29% (inactive)	98.5	-0.548 (inactive)	-8.4e-06 (inactive)	0.00499 (inactive)	15.3% (inactive)	28.6% (inactive)
Cc1cccc(OCC(=O)N2CCN(C(=O)Cc3ccccc3)CC2)c1	264	-5.5% (inactive)	15.8% (inactive)	85.9	-34.1% (inactive)	111	-0.502 (inactive)	-4.5e-05 (inactive)	0.00476 (inactive)	5.28% (inactive)	16.6% (inactive)
COC(=O)c1c(C#N)c(N)nc2c1CCC2	474	-0.6% (inactive)	18.2% (inactive)	80.9	33.1% (inactive)	92.6	-0.00808 (active)	-2e-06 (inactive)	0.00834 (inactive)	9.2% (inactive)	8.56% (inactive)
COc1ccc2c(c1OC)C(=O)N(c1ccc3c(c1)CCC3)C2=O	683	-13.1% (inactive)	-0.9% (inactive)	103	-10.6% (inactive)	107	-0.499 (inactive)	3.4e-05 (inactive)	0.00573 (inactive)	8.67% (inactive)	-9.24% (inactive)
COc1nnc(-c2ccc(C)c(S(=O)(=O)NCCO)c2)c2ccccc12	325	-2.7% (inactive)	11.7% (inactive)	75.4	-17.6% (inactive)	95.3	-0.424 (inactive)	1e-05 (inactive)	0.0039 (inactive)	1.8% (inactive)	28.9% (inactive)
Cn1c(=O)[nH]c(=O)c2c1nc(Br)n2Cc1ccccc1F	668	8.8% (inactive)	19.4% (inactive)	68.3	4.9% (inactive)	106	-0.467 (inactive)	-3.7e-05 (inactive)	0.00509 (inactive)	9.21% (inactive)	12.8% (inactive)
Cc1nc(SCCC(=O)O)c2ccccc2n1	310	-2.5% (inactive)	9.6% (inactive)	112	40.9% (inactive)	105	-0.261 (inactive)	-2.6e-06 (inactive)	0.00515 (inactive)	11.6% (inactive)	18.5% (inactive)
COC(=O)c1c(-c2cccs2)csc1NC(=O)CN1CCOCC1	345	6% (inactive)	-6.9% (inactive)	106	-22.6% (inactive)	119	-0.519 (inactive)	-5.2e-05 (inactive)	0.00516 (inactive)	16.1% (inactive)	3.26% (inactive)
CCOC(=O)c1cnc(-n2cc(C)cn2)nc1Nc1ccccc1OC	750	-2.8% (inactive)	17.8% (inactive)	105	12.5% (inactive)	114	-0.641 (inactive)	-4.8e-05 (inactive)	0.0064 (inactive)	2.82% (inactive)	10.8% (inactive)
CCCN1C2CCCC1CC(NC(=O)c1ccccc1F)C2 (centres undefined)	461	6% (inactive)	-1.6% (inactive)	115	14.8% (inactive)	101	-0.515 (inactive)	-4.7e-05 (inactive)	0.00485 (inactive)	10.6% (inactive)	17.7% (inactive)
Cc1ccc(C2Nc3ccccc3-c3nc4ccccc4n32)o1 (centres undefined)	741	6.8% (inactive)	3.8% (inactive)	88.4	-26.5% (inactive)	80.6	-0.475 (inactive)	-2.2e-05 (inactive)	0.00364 (inactive)	-46.2% (inactive)	-110% (inactive)
O=C(O)C1CCCCC1C(=O)NCCc1ccccc1 (centres undefined)	350	4.6% (inactive)	14.3% (inactive)	99.3	-165% (inactive)	103	-0.535 (inactive)	-5.8e-05 (inactive)	0.00513 (inactive)	-15.8% (inactive)	-11.5% (inactive)
CSC1=NCCN1C(=O)c1ccc(S(=O)(=O)N2CCCC2)cc1	611	0.8% (inactive)	9.6% (inactive)	107	-7.2% (inactive)	105	-0.592 (inactive)	-1.6e-05 (inactive)	0.00671 (inactive)	11.2% (inactive)	33.2% (inactive)
CCN(CC)S(=O)(=O)c1cccc(-c2nnc(SCC(N)=O)n2CCc2ccccc2)c1	635	-4.4% (inactive)	-2.2% (inactive)	105	-32.3% (inactive)	125	-0.592 (inactive)	-8.5e-06 (inactive)	0.00663 (inactive)	7.68% (inactive)	11.1% (inactive)
COC(=O)[C@H](C)NC(=O)Nc1cccc(C(F)(F)F)c1	483	-2.7% (inactive)	29.8% (inactive)	85.5	-98.7% (inactive)	109	-0.537 (inactive)	2.9e-05 (inactive)	0.00446 (inactive)	-11.9% (inactive)	-5.94% (inactive)
COc1ccc(-c2c(C(F)(F)F)oc3c(CN4CCN(C)CC4)c(O)ccc3c2=O)cc1	555	7.7% (inactive)	-14% (inactive)	91.6	0.6% (inactive)	112	-0.421 (inactive)	2.5e-05 (inactive)	0.00536 (inactive)	-6.41% (inactive)	8.59% (inactive)
Cc1nc(-c2cccc(N)c2)cs1	726	-11% (inactive)	-14.5% (inactive)	77.8	-35.4% (inactive)	132	-0.514 (inactive)	-1e-05 (inactive)	0.00706 (inactive)	-3.62% (inactive)	-15.1% (inactive)
CC(C)Oc1cc2oc(=O)c3c(c2cc1Cl)CCC3	385	0.8% (inactive)	-21.6% (inactive)	56.6	-10.2% (inactive)	96.1	-0.445 (inactive)	2.2e-05 (inactive)	0.00687 (inactive)	-1.44% (inactive)	-17.4% (inactive)
O=C(Nc1ccccc1C(=O)N1CCN(c2ccccc2)CC1)c1ccco1	300	-5.1% (inactive)	6.3% (inactive)	98.2	-73.2% (inactive)	111	-0.605 (inactive)	-2.1e-05 (inactive)	0.00253 (inactive)	0.26% (inactive)	-6.86% (inactive)
CCCCS(=O)(=O)NC1=NCN(CCOC(=O)c2ccccc2)CN1	305	0.8% (inactive)	5.7% (inactive)	116	-50.4% (inactive)	112	-0.496 (inactive)	-4.1e-05 (inactive)	0.0043 (inactive)	13.9% (inactive)	20.7% (inactive)
CCN(CC)S(=O)(=O)c1ccc(NC(=O)CN(c2cccc(F)c2)S(C)(=O)=O)cc1	426	1.1% (inactive)	-25.1% (inactive)	107	-25.3% (inactive)	98.6	-0.449 (inactive)	2.5e-05 (inactive)	0.00334 (inactive)	8.61% (inactive)	18.3% (inactive)
O=C(NCc1cccs1)C1CCN(S(=O)(=O)c2cccs2)CC1	353	4.5% (inactive)	0.9% (inactive)	99.2	-13.4% (inactive)	120	-0.619 (inactive)	-1.4e-05 (inactive)	0.00617 (inactive)	7.22% (inactive)	15% (inactive)
O=c1[nH]c(SCc2ccc(F)cc2)nc2c1cnn2-c1ccc(F)cc1	652	-31% (inactive)	-8.4% (inactive)	95.8	-0.1% (inactive)	110	-0.57 (inactive)	1e-05 (inactive)	0.00683 (inactive)	-21.2% (inactive)	-12.1% (inactive)
O=C1CC(N2CCN(c3ccc(Cl)c(Cl)c3)CC2)C(=O)N1 (centres undefined)	361	0.7% (inactive)	-7.2% (inactive)	87.1	25.6% (inactive)	98.6	-0.466 (inactive)	-4.7e-05 (inactive)	0.00625 (inactive)	-2.47% (inactive)	20.7% (inactive)
CCOc1ccccc1OCC(=O)NCc1ccco1	375	-3.4% (inactive)	2.9% (inactive)	101	-16.4% (inactive)	92	-0.409 (inactive)	-4.3e-05 (inactive)	0.00437 (inactive)	11.5% (inactive)	9.81% (inactive)
Cc1ccccc1CSc1nnc(C)c(=O)[nH]1	600	1.1% (inactive)	-41.3% (inactive)	105	-37.9% (inactive)	133	-0.581 (inactive)	1.6e-05 (inactive)	0.00756 (inactive)	12.3% (inactive)	13.6% (inactive)

Source: PubChem BioAssay
